Data from PubChem BioAssay (EPA / NIEHS).
Some compounds were tested as several samples or in several runs, with calls that do not always agree. Activity calls are given as the source filed them. How the source made its calls: active means hit-call score of the fitted dose curve at least 0.9, where 1 is the maximum; inactive means score below 0.9.

Assays:
Details in all cases: mRNA level, 48 h; actives raise or lower the signal
[1] = read-out: ABC Transporter (ABCC2), ABCC2 (gene 1244); assay: LTEA_HepaRG_ABCC2: Life Technologies and Expression Analysis (LTEA) Assay for ABC Transporter (ABCC2) using HepaRG (AID 2283464)
Procedure, shortened: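 After plating and 48 h culture, HepaRG medium is replaced with serum-free induction medium and chemicals are added (8 concentrations, max 100 uM, 0.5% DMSO) for 48 h. Total RNA then undergoes qRT-PCR for ABCC2 with housekeeping normalization.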

[2] = read-out: Broad substrate specificity ATP-binding cassette transporter ABCG2 (Homo sapiens) (UniProt Q9UNQ0); assay: LTEA_HepaRG_ABCG2: Life Technologies and Expression Analysis (LTEA) Assay for ABC Transporter (ABCG2) using HepaRG (AID 2283465)
Procedure, shortened: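 Gene expression of ABCG2 in HepaRG liver cells is quantified by qRT-PCR following 48 h exposure across an eight-point series topping at 100 uM. Values come from bidirectional fitting relative to DMSO vehicle.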

[3] = read-out: ATP-citrate lyase (ACLY), ACLY (gene 47); assay: LTEA_HepaRG_ACLY: Life Technologies and Expression Analysis (LTEA) Assay for ATP-citrate lyase (ACLY) using HepaRG (AID 2283466)
Procedure, shortened: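 ACLY expression changes in human HepaRG liver cells are quantified by qRT-PCR after 48 h exposure to test chemicals (maximum 100 uM, half-log steps). Values are fitted in both directions relative to 0.5% DMSO vehicle.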

[4] = read-out: Peroxisomal acyl-coenzyme A oxidase 1 (ACOX1) gene, ACOX1 (gene 51); assay: LTEA_HepaRG_ACOX1: Life Technologies and Expression Analysis (LTEA) Assay for Peroxisomal acyl-coenzyme A oxidase 1 (ACOX1) gene using HepaRG (AID 2283467)
Procedure, shortened: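 Human HepaRG hepatic cultures, 48 h treatment with test chemicals up to 100 uM. ACOX1 expression read by qRT-PCR relative to 0.5% DMSO vehicle.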

[5] = read-out: Alkaline Phosphatase, Placental (ALPP) gene, ALPP (gene 250); assay: LTEA_HepaRG_ALPP: Life Technologies and Expression Analysis (LTEA) Assay for Alkaline Phosphatase, Placental (ALPP) gene using HepaRG (AID 2283468);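 on AC50: differentiated human HepaRG liver cells in serum-free induction medium; ALPP transcript by TaqMan qRT-PCR normalized to ACTB GAPDH and POLR2A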
Procedure, shortened: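 Using human liver HepaRG cells, chemicals are tested in duplicate over 48 h at half-log concentrations topping at 100 uM; phenobarbital 1 mM serves as induction control. ALPP mRNA change by qRT-PCR, bidirectional fit against vehicle.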

[6] = read-out: Bcl-2 (BAD) gene, BAD (gene 572); assay: LTEA_HepaRG_BAD: Life Technologies and Expression Analysis (LTEA) Assay for Bcl-2 (BAD) gene using HepaRG (AID 2283469)
Procedure, shortened: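 Activity values reflect up- or down-regulation of BAD mRNA in human HepaRG hepatic cells treated 48 h in serum-free medium, with eight-point half-log dosing capped at 100 uM and 0.5% DMSO vehicle.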

[7] = read-out: Bcl-2 (BAX) gene, BAX (gene 581); assay: LTEA_HepaRG_BAX: Life Technologies and Expression Analysis (LTEA) Assay for Bcl-2 (BAX) gene using HepaRG (AID 2283470)
Procedure, shortened: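 Cells were thawed, plated for 48 h, moved to serum-free induction medium and dosed for 48 h (highest concentration 100 uM, half-log steps, 0.5% DMSO). Total RNA was then analysed for BAX expression by qRT-PCR.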

[8] = read-out: adenosine kinase (ADK) gene, ADK (gene 132); assay: LTEA_HepaRG_ADK: Life Technologies and Expression Analysis (LTEA) Assay for adenosine kinase (ADK) gene using HepaRG (AID 2283471)
Procedure, shortened: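 Read-out is ADK transcript level measured by qRT-PCR and normalised to three housekeeping genes. Cells are human HepaRG, dosed for 48 h at up to 100 uM in 0.5% DMSO. Gain or loss of signal is fitted against DMSO controls.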

[9] = read-out: Alpha-fetoprotein (AFP) gene, AFP (gene 174); assay: LTEA_HepaRG_AFP: Life Technologies and Expression Analysis (LTEA) Assay for Alpha-fetoprotein (AFP) gene using HepaRG (AID 2283472);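 on AC50: AFP transcript by TaqMan qRT-PCR normalized to ACTB GAPDH and POLR2A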
Procedure, shortened: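 Chemicals were tested on differentiated HepaRG cells for 48 hours at eight concentrations up to 100 uM, with 0.5% DMSO as vehicle. AFP expression was then quantified by qRT-PCR and analyzed for gain or loss relative to DMSO.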

BCL2L11 (gene 10018) = assay: LTEA_HepaRG_BCL2L11: Life Technologies and Expression Analysis (LTEA) Assay for Bcl-2 (BCL2L11) gene using HepaRG (AID 2283473)
Procedure, shortened: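 Human hepatic HepaRG cultures are treated 48 h with test chemicals (maximum 100 uM, 0.5% DMSO vehicle). Expression of BCL2L11 is measured by qRT-PCR against ACTB, GAPDH and POLR2A, with activity in either direction scored relative to vehicle.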

Measured: AC50

Chain of Broad substrate specificity ATP-binding cassette transporter ABCG2 (Homo sapiens) (Q9UNQ0 whole entry, looked up): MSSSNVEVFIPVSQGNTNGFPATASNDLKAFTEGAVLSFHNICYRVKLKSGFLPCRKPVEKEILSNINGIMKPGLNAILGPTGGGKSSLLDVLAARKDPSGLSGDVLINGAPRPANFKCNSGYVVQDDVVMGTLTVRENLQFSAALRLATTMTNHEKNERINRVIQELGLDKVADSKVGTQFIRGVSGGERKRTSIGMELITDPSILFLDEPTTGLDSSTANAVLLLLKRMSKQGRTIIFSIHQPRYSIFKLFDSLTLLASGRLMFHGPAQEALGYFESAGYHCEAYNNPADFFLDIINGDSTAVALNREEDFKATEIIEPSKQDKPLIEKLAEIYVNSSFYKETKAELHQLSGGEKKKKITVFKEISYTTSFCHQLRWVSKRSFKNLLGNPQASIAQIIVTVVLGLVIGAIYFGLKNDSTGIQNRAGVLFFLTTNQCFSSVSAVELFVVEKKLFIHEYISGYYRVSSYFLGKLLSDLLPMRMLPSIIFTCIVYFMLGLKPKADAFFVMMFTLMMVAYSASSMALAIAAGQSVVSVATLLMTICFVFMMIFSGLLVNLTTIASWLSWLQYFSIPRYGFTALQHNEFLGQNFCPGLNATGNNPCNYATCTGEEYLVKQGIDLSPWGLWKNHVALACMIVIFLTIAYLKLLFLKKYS

O=C(O)c1ccccc1
inactive: [1] | [2] | [3] | [4] | [5] | [6] | [7] | [8] | [9] | BCL2L11 (gene 10018)

OB(O)O
inactive: [1] | [2] | [3] | [4] | [5] | [7] | [8] | [9] | BCL2L11 (gene 10018)

CC(C)(c1ccc(O)cc1)c1ccc(O)cc1
active: [4] 0.199 µM
inactive: [1] | [2] | [3] | [4] | [5] | [7] | [8] | [9] | BCL2L11 (gene 10018)

COC(=O)c1ccc(I)cc1S(=O)(=O)NC(=O)Nc1nc(C)nc(OC)n1
inactive: [1] | [2] | [3] | [4] | [5] | [6] | [7] | [8] | [9] | BCL2L11 (gene 10018)

O=C(O)C1(C(=O)Nc2ccc(Cl)cc2Cl)CC1
active: [1] 66.4 µM | [2] 78.2 µM | [4] 81.2 µM | [8] 79.4 µM | [9] 65.6 µM
inactive: [3] | [5] | [7] | BCL2L11 (gene 10018)

CC(=O)[C@H]1CC[C@H]2[C@@H]3CCC4=CC(=O)CC[C@]4(C)[C@H]3CC[C@]12C
active: [1] 78.9 µM | [2] 12.5 µM | [3] 83.2 µM | [4] 75.8 µM | [5] 30 µM | [7] 27 µM | [8] 88.7 µM | [9] 24.4 µM | BCL2L11 (gene 10018) 12.8 µM

COC(=O)c1ccccc1C(=O)O
inactive: [1] | [2] | [3] | [4] | [5] | [7] | [8] | [9] | BCL2L11 (gene 10018)

COc1c(Cl)ccc(Cl)c1C(=O)O
inactive: [1] | [2] | [3] | [4] | [5] | [6] | [7] | [8] | [9] | BCL2L11 (gene 10018)

CCOC(=O)c1ccc(O)cc1
inactive: [1] | [2] | [3] | [4] | [5] | [7] | [8] | [9] | BCL2L11 (gene 10018)

CCOC(=O)NCCOc1ccc(Oc2ccccc2)cc1
active: [2] 78 µM | [5] 50 µM | [9] 83.5 µM
inactive: [1] | [3] | [4] | [7] | [8] | BCL2L11 (gene 10018)

C[C@]12C[C@H](O)[C@H]3[C@@H](CCC4=CC(=O)CC[C@@]43C)[C@@H]1CC[C@@H]2C(=O)CO
inactive: [3] | [4] | [5] | [7] | [8] | [9] | BCL2L11 (gene 10018)
active: [1] 67.9 µM | [2] 50 µM

O=C(Nc1ccc([N+](=O)[O-])cc1Cl)c1cc(Cl)ccc1O
active: [1] 3.13 µM | [2] 17 µM | [3] 3.76 µM | [4] 3.17 µM | [5] 15.9 µM | [6] 3.89 µM | [7] 6.15 µM | [8] 3.07 µM | [9] 20.4 µM

CCCCOCCOCCOCc1cc2c(cc1CCC)OCO2
active: [1] 7.48 µM | [2] 8.84 µM | [9] 33.3 µM
inactive: [3] | [4] | [5] | [7] | [8] | BCL2L11 (gene 10018)
